# PubChem BioAssay (NCATS)
# Results filed as inconclusive are left out. Entries that show only a call come without a potency. Values without a mark were called inactive. Activity calls are given as the source filed them. The call rests on the fitted dose curve; in most records, active means well fitted cell-killing curve with a large enough effect; inconclusive means small, poorly fitted or top-dose-only effect, or effect the other way; inactive means flat fitted curve, though single readings scatter.
# Assays:
# Assay in all cases: Primary qHTS to identify gynecologic anti-cancer compounds using libraries of approved drugs and bioactive compounds (AID 1345084); further: nearly all actives have a fitted effect of over 55% in size
# C33A = details: Gynecologic cancer cell panel viability, ATPlite luminescence, 48 h; series mostly up to 57.5 µM
# Outline: (§1)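 ATP-based viability (ATPlite), 1,000 cells/well, 16 h pre-incubation, 48 h compound at 37 C, 5% CO2, 15 min RT before read.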
# CASKI = details: Gynecologic cancer cell panel viability, ATPlite luminescence, 48 h; series mostly up to 57.5 µM
# Outline: as §1
# Es-2 = details: Gynecologic cancer cell panel viability, ATPlite luminescence, 48 h; series mostly up to 57.5 µM
# Outline: as §1
# HeLa = details: Gynecologic cancer cell panel viability, ATPlite luminescence, 48 h; series mostly up to 57.5 µM
# Outline: as §1
# Hek293T = details: Gynecologic cancer cell panel viability, ATPlite luminescence, 48 h, control line for the selectivity index; series mostly up to 57.5 µM
# Outline: as §1
# JEG-3 = details: Gynecologic cancer cell panel viability, ATPlite luminescence, 48 h; series mostly up to 57.5 µM
# Outline: as §1
# OV90 = details: Gynecologic cancer cell panel viability, ATPlite luminescence, 48 h; series mostly up to 57.5 µM
# Outline: as §1
# SKOV3 = details: Gynecologic cancer cell panel viability, ATPlite luminescence, 48 h; series mostly up to 57.5 µM
# Outline: as §1
# Tov-21-G = details: Gynecologic cancer cell panel viability, ATPlite luminescence, 48 h; series mostly up to 57.5 µM
# Outline: as §1
# Tov112D = details: Gynecologic cancer cell panel viability, ATPlite luminescence, 48 h; series mostly up to 57.5 µM
# Outline: as §1
# PA-1 = details: Gynecologic cancer cell panel viability, ATPlite luminescence, 48 h; series mostly up to 57.5 µM
# Outline: as §1
# Potency means the concentration at half of the fitted maximal effect.
compound,measurement,setting,value
CC(=O)OC1C(O)CC2(C)C(CCC(C)C23Cc2c(O)cc(CO)c(C=O)c2O3)C1(C)C (stereo not drawn),Potency,C33A,inactive
same,Potency,CASKI,inactive
same,Potency,Es-2,inactive
same,Potency,HeLa,inactive
same,Potency,Hek293T,inactive
same,Potency,JEG-3,inactive
same,Potency,OV90,inactive
same,Potency,SKOV3,inactive
same,Potency,Tov-21-G,inactive
same,Potency,Tov112D,inactive
O=C(c1ccc2nccnc2c1)N1CCCCC1,Potency,C33A,inactive
same,Potency,CASKI,inactive
same,Potency,Es-2,inactive
same,Potency,HeLa,inactive
same,Potency,Hek293T,inactive
same,Potency,JEG-3,inactive
same,Potency,OV90,inactive
same,Potency,PA-1,inactive
same,Potency,Tov-21-G,inactive
same,Potency,Tov112D,inactive
CNC(C)C(=O)NC(C(=O)N1CCCC1c1nc(C(=O)c2ccc(F)cc2)cs1)C1CCCCC1 (stereo not drawn),Potency,C33A,inactive
same,Potency,CASKI,inactive
same,Potency,Es-2,inactive
same,Potency,HeLa,inactive
same,Potency,Hek293T,inactive
same,Potency,JEG-3,inactive
same,Potency,OV90,inactive
same,Potency,PA-1,inactive
same,Potency,Tov112D,inactive
O=C(O)CCCCCC[C@H]1C(=O)NC(=O)N1CC[C@@H](O)C1CCCCC1,Potency,C33A,inactive
same,Potency,CASKI,inactive
same,Potency,Es-2,inactive
same,Potency,HeLa,inactive
same,Potency,Hek293T,inactive
same,Potency,JEG-3,inactive
same,Potency,OV90,inactive
same,Potency,PA-1,inactive
same,Potency,Tov-21-G,inactive
same,Potency,Tov112D,inactive
CC1=CCC2C(C)(C)CCC[C@]2(C)[C@@]12CC[C@](C)(CC(=O)O)O2 (stereo partly drawn),Potency,C33A,inactive
same,Potency,CASKI,inactive
same,Potency,Es-2,inactive
same,Potency,HeLa,inactive
same,Potency,Hek293T,inactive
same,Potency,JEG-3,inactive
same,Potency,OV90,inactive
same,Potency,PA-1,inactive
same,Potency,Tov-21-G,inactive
same,Potency,Tov112D,inactive
C[C@@H]1O[C@@H](O[C@@H]2[C@@H](O)[C@H](O[C@H]3CC[C@@]4(C)C(CC[C@]5(C)C4CC=C4[C@@H]6CC(C)(C)CC[C@]6(C(=O)O[C@@H]6O[C@H](CO)[C@@H](O)[C@H](O)[C@H]6O)CC[C@]45C)C3(C)C)O[C@H](C(=O)O)[C@H]2O)[C@H](O)[C@H](O)[C@H]1O (stereo partly drawn),"activity change, negative = cytotoxicity",C33A,-0.88% [at 11.6 µM]
same,"activity change, negative = cytotoxicity",CASKI,17% [at 11.6 µM]
same,"activity change, negative = cytotoxicity",Es-2,6.6% [at 11.6 µM]
same,"activity change, negative = cytotoxicity",HeLa,2.44% [at 11.6 µM]
same,"activity change, negative = cytotoxicity",Hek293T,5.01% [at 11.6 µM]
same,"activity change, negative = cytotoxicity",JEG-3,4.87% [at 11.6 µM]
same,"activity change, negative = cytotoxicity",OV90,3.49% [at 11.6 µM]
same,"activity change, negative = cytotoxicity",PA-1,2.04% [at 11.6 µM]
same,"activity change, negative = cytotoxicity",Tov-21-G,1.47% [at 11.6 µM]
same,"activity change, negative = cytotoxicity",Tov112D,5.96% [at 11.6 µM]
CC(C)=CCC/C(C)=C/CO[C@@H]1O[C@H](CO)[C@@H](O)[C@H](O)[C@H]1O,Potency,C33A,inactive
same,Potency,CASKI,inactive
same,Potency,Es-2,inactive
same,Potency,HeLa,inactive
same,Potency,Hek293T,inactive
same,Potency,JEG-3,inactive
same,Potency,OV90,inactive
same,Potency,PA-1,inactive
same,Potency,Tov-21-G,inactive
same,Potency,Tov112D,inactive
CO[C@H]1C[C@@H]2CC[C@@H](C)[C@@](O)(O2)C(=O)C(=O)N2CCCC[C@H]2C(=O)O[C@H]([C@H](C)C[C@H]2CC[C@@H](OP(C)(C)=O)[C@H](OC)C2)CC(=O)[C@H](C)/C=C(\C)[C@@H](O)[C@@H](OC)C(=O)[C@H](C)C[C@H](C)/C=C/C=C/C=C/1C,Potency,C33A,inactive
same,Potency,CASKI,inactive
same,Potency,Es-2,inactive
same,Potency,HeLa,inactive
same,Potency,Hek293T,inactive
same,Potency,JEG-3,inactive
same,Potency,OV90,inactive
same,Potency,PA-1,inactive
same,Potency,Tov-21-G,inactive
same,Potency,Tov112D,inactive
C=C(C(=O)O)[C@H]1C[C@]2(C)[C@@H](O)CC[C@]23O[C@H]1C[C@@H]3C,Potency,C33A,inactive
same,Potency,CASKI,inactive
same,Potency,Es-2,inactive
same,Potency,HeLa,inactive
same,Potency,Hek293T,inactive
same,Potency,JEG-3,inactive
same,Potency,OV90,inactive
same,Potency,PA-1,inactive
same,Potency,Tov-21-G,inactive
same,Potency,Tov112D,inactive
NC(=O)c1csc(C2OC(CO)C(O)C2O)n1 (stereo not drawn),Potency,C33A,inactive
same,Potency,CASKI,inactive
same,Potency,Es-2,inactive
same,Potency,HeLa,inactive
same,Potency,Hek293T,inactive
same,Potency,JEG-3,inactive
same,Potency,OV90,inactive
same,Potency,SKOV3,inactive
same,Potency,Tov-21-G,inactive
same,Potency,Tov112D,inactive
NC1CCC(Nc2cc(-c3cccc(NCc4cccc(F)c4)n3)c(Cl)cn2)CC1 (stereo not drawn),Potency,C33A,1260 nM (active)
same,Potency,CASKI,891 nM (active)
same,Potency,Es-2,708 nM (active)
same,Potency,HeLa,355 nM (active)
same,Potency,Hek293T,1000 nM (active)
same,Potency,PA-1,178 nM (active)
same,Potency,Tov112D,891 nM (active)
CC1(C)CC[C@]2(C(=O)O[C@@H]3O[C@H](CO)[C@@H](O)[C@H](O)[C@H]3O)CC[C@]3(C)C(=CCC4[C@@]5(C)CC[C@H](O[C@@H]6O[C@H](C(=O)O)[C@@H](O)[C@H](O)[C@H]6O)C(C)(C)C5CC[C@]43C)C2C1 (stereo partly drawn),"activity change, negative = cytotoxicity",C33A,3.23% [at 11.6 µM]
same,"activity change, negative = cytotoxicity",CASKI,-0.46% [at 11.6 µM]
same,"activity change, negative = cytotoxicity",Es-2,6.53% [at 11.6 µM]
same,"activity change, negative = cytotoxicity",HeLa,7.58% [at 11.6 µM]
same,"activity change, negative = cytotoxicity",Hek293T,5.45% [at 11.6 µM]
same,"activity change, negative = cytotoxicity",JEG-3,7.56% [at 11.6 µM]
same,"activity change, negative = cytotoxicity",OV90,-4.22% [at 11.6 µM]
same,"activity change, negative = cytotoxicity",PA-1,9.38% [at 11.6 µM]
same,"activity change, negative = cytotoxicity",SKOV3,0% [at 11.6 µM]
same,"activity change, negative = cytotoxicity",Tov-21-G,5.62% [at 11.6 µM]
same,"activity change, negative = cytotoxicity",Tov112D,11.2% [at 11.6 µM]
C[C@@H]1CC[C@]2(C(=O)O[C@@H]3O[C@H](CO)[C@@H](O)[C@H](O)[C@H]3O)CC[C@]3(C)C(=CCC4[C@@]5(C)C[C@@H](O)[C@H](O)[C@](C)(C(=O)O)C5CC[C@]43C)[C@@H]2[C@]1(C)O (stereo partly drawn),Potency,C33A,inactive
same,Potency,CASKI,inactive
same,Potency,Es-2,inactive
same,Potency,HeLa,inactive
same,Potency,Hek293T,inactive
same,Potency,JEG-3,inactive
same,Potency,OV90,inactive
same,Potency,SKOV3,inactive
same,Potency,Tov-21-G,inactive
same,Potency,Tov112D,inactive
CCOC(=O)c1sc(NC(=O)[C@H](C(C)C)n2c(=O)[nH]c3ccccc3c2=O)nc1C,Potency,C33A,inactive
same,Potency,CASKI,inactive
same,Potency,Es-2,inactive
same,Potency,HeLa,inactive
same,Potency,Hek293T,inactive
same,Potency,JEG-3,inactive
same,Potency,OV90,inactive
same,Potency,PA-1,inactive
same,Potency,SKOV3,inactive
same,Potency,Tov-21-G,inactive
same,Potency,Tov112D,inactive
CNC(=S)NS(=O)(=O)c1cc(CCNC(=O)c2cc(Cl)ccc2OC)ccc1OC,Potency,C33A,inactive
same,Potency,CASKI,inactive
same,Potency,Es-2,inactive
same,Potency,HeLa,inactive
same,Potency,Hek293T,inactive
same,Potency,JEG-3,inactive
same,Potency,PA-1,inactive
same,Potency,SKOV3,inactive
same,Potency,Tov-21-G,inactive
same,Potency,Tov112D,inactive
CCC(COC)n1nnc2c(Nc3ccc(OC)cc3C)nc(C)cc21 (stereo not drawn),Potency,C33A,inactive
same,Potency,CASKI,inactive
same,Potency,Es-2,inactive
same,Potency,HeLa,inactive
same,Potency,Hek293T,inactive
same,Potency,JEG-3,inactive
same,Potency,OV90,inactive
same,Potency,PA-1,inactive
same,Potency,Tov-21-G,inactive
same,Potency,Tov112D,inactive
O=C(N/N=C/c1ccc(O)c(O)c1)c1cc2ccccc2cc1O,Potency,C33A,inactive
same,Potency,CASKI,inactive
same,Potency,Es-2,inactive
same,Potency,HeLa,inactive
same,Potency,Hek293T,inactive
same,Potency,JEG-3,inactive
same,Potency,OV90,inactive
same,Potency,PA-1,inactive
same,Potency,SKOV3,inactive
same,Potency,Tov112D,inactive
CCC(O)(C(=O)OCc1ccccc1NC(=O)CCC(=O)O)C(C)O (stereo not drawn),Potency,C33A,inactive
same,Potency,CASKI,inactive
same,Potency,Es-2,inactive
same,Potency,HeLa,inactive
same,Potency,Hek293T,inactive
same,Potency,JEG-3,inactive
same,Potency,OV90,inactive
same,Potency,PA-1,inactive
same,Potency,Tov-21-G,inactive
same,Potency,Tov112D,inactive
